# Rab9 promoter act – Rab9 promoter activation; Huh7 Rab9 promoter-luciferase reporter, luminescence, 24 h; Potency, µM (highest dose often 9.22 µM), for inactives: at the top dose activation, negative = inhibition, hits mostly activators; 2.8% of 320,000 active; AID 485297; note: % of control where 0% means no effect; nearly all actives have a fitted effect of over 60% in size
#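 Cell-based reporter: Huh7 stable for Rab9 promoter-driven luciferase, plated in reduced-serum medium with 10% FBS at 1500 cells/well, compound-treated 24 h at 37 °C, luminescence read after 10 min reagent.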
# FLuc modulator – inhibits or activates purified firefly luciferase, miR-21 counter-screen; 6.9% of 360,000 active; Potency, µM (top dose mostly 57.5 µM), inactives show at the top dose activity change, negative = inhibition, usual class: inhibitors; P08659; purified FLuc, Km substrates, luminescence inhibition;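 note: plate controls were vehicle for no effect and reference inhibitor for full effect; nearly all actives have a fitted effect of over 55% in size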
# Target sequence (P08659 whole entry, looked up): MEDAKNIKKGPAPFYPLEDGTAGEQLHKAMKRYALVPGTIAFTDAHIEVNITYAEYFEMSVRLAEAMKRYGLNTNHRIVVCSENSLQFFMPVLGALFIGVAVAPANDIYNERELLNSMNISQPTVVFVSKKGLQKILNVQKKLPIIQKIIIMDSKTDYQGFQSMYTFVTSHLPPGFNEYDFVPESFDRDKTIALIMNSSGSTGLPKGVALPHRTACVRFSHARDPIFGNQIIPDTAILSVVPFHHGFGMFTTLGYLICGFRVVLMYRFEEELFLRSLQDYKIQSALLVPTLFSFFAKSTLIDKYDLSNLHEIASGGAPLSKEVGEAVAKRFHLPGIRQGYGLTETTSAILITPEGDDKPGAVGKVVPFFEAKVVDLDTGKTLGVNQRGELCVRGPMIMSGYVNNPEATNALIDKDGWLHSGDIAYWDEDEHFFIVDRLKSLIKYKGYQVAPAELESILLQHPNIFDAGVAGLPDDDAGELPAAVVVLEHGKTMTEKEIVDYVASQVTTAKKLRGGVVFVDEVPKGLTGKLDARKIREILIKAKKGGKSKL
#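 Biochemical qHTS of compounds, final roughly 60 µM downward over six points, against 10 nM purified firefly luciferase using Km concentrations of substrates (10 uM D-luciferin, 10 uM ATP) in Tris acetate pH 7.5 buffer; luminescence output.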
# SMN2 splice up – SMN2 splice variant enhancement; Potency, µM (series often up to 46.1 µM), inactives show at the top dose activity change, positive = activation, hits mostly activators; HEK293 SMN2-luciferase splicing reporter, luminescence, 30-36 h; 2.8% of 210,000 active; AID 1458; note: % of control where 0% means no effect; nearly all actives have a fitted effect of over 55% in size
#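 qHTS luciferase splicing reporter: luminescence rises when SMN2 exon 7 is included in transfected HEK293 cells. Compound exposure lasted 30-36 h at 37C, with 4.5 mM final sodium butyrate as control, followed by a ONE-Glo read.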
# ELG1 genotoxic – genotoxicity induction in ELG1-luciferase HEK293T cells. Potency, µM (doses to about 46 µM), for the others: at the top dose activity change, positive = activation, most hits filed as activators. HEK293T ELG1-luciferase reporter, luminescence, 16 h. 1.3% of 330,000 active; note: % of control where 0% means no effect; nearly all actives have a fitted effect of over 60% in size
#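 Reporter readout depends on ELG1 protein level, which increases with genetic stress. After 16 hr compound exposure at 37 °C, luciferase activity was quantified using ONE-Glo.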
# KinaseGlo FLuc – blocks Kinase-Glo luciferase, a counter-screen artifact | Kinase-Glo luciferase, ATP luminescence, 8 min | AID 1379 | 0.28% of 200,000 active | Potency, µM (titrated, usually from 38.3 µM), without a hit: top-dose activity change, negative = inhibition, usual class: inhibitors | Q27757; note: % is set by controls: 0 for no effect and ±100 for the full control effect; nearly all actives have a fitted effect of over 60% in size
#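 Light output from Kinase-Glo luciferase with luciferin and 10 uM ATP in 50 mM imidazole pH 7.2, KCl, MgCl2, Tween 20, BSA; compound pin-delivered, 8-min ambient incubation, then luminescence read.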
# NPC1 promoter act – NPC1 promoter activation; Huh7 NPC1 promoter luciferase reporter, 24 h; Potency, µM (series often up to 9.22 µM), without a hit: top-dose activation, actives largely listed as activators; 2.4% of 320,000 active; note: % of control where 0% means no effect; nearly all actives have a fitted effect of over 60% in size
#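 Huh7 cells stably carrying NPC1 promoter–luciferase, plated in Opti-MEM with 10% FBS for 2 h, were exposed to compound in DMSO for 24 h at 37 °C; luciferase reagent was added for 10 min and luminescence read.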
# Starred values were filed as active, the others as inactive; ? = inconclusive; / = no result shown; ! = not confirmed by another sample; [ ] = another dose, or the depositor's remark. The list is not random: actives were taken first. Their share in the collection is about 7.5%. Calls come from the whole dose curve; as a rule, active = well fitted curve in the direction sought with a large enough effect; inconclusive = small, poorly fitted or top-dose-only effect, or another doubt; inactive = no such curve, though single readings can be large; an effect the other way counts as inactive or inconclusive. Potency is the fitted concentration of half-maximal effect.
SMILES,Rab9 promoter act,FLuc modulator,SMN2 splice up,ELG1 genotoxic,KinaseGlo FLuc,NPC1 promoter act
CN(C(=O)c1cc2sccc2n1C)C1CCCCC1,3.16µM*,13.5µM*,12.6µM*,?,1.3%,3.98µM*
CC(=O)c1cccc(OC(=O)c2ccc3c(=O)n4c(nc3c2)CCC4)c1,0.0%,-17.9%,/,-1.9%,/,1.6%
COc1ccc(/C=N/c2nc3ccccc3n2C)cc1OC,-4.1%,0.757µM*,-21.2%,-2.6%,?,0.6%
CCc1ccc(CNc2ccc3c(c2)ncn3C)cc1,2.82µM*,9.53µM*,11.2µM*,?,-3.4%,2.24µM*
CCC(=O)N1c2ccccc2CC1C(=O)NCCc1ccc(OC)cc1OC (stereo unspecified),/,-1.8%,/,/,/,/
O=C(CSc1nnc2ccccn12)NCc1ccc2c(c1)OCO2,-7.8%,6.9%,-8.6%,3.6%,-3.6%,-1.3%
Cc1cccc(-c2nnc(-c3cccc(NC(=O)Cc4cccs4)c3)o2)c1,-2.2%,12µM*,27.3%,0.4%,6.8%,2.3%
Cc1cc(C)c(Cn2c(=O)n(CCCCC(=O)NCc3ccccc3Cl)c(=O)c3ccccc32)c(C)c1,/,-4.2%,0.9%,/,/,/
Nc1ccccc1SCc1cn2ccccc2n1,1.78µM*,6.75µM*,11.2µM*,?,-8.3%,2.24µM*
Cc1ccc(NC(=O)c2ccc(NC(=O)N3CCSc4nc(C)cc(C)c43)cc2)c(Cl)c1,/,-7.9%,/,/,/,/
N/C(=N\c1nc2ccccc2o1)NC(=O)c1ccccc1Br,?,12µM*,/,5.8%,/,?
CCN(CC)c1ccc(NC(=O)C2=CC=CN3CCS(=O)(=O)N=C23)cc1,?,3.01µM*,/,11.6%,/,17.4%
Cc1oc(C(C)(C)C)cc1C(=O)Nc1cccc(C(=O)O)c1,3.16µM*,12µM*,?,?,-4.5%,0.708µM*
CCc1ccc(CNC(=O)c2ccc(CSc3nc4ccncc4n3Cc3ccc(OC)cc3)cc2)cc1,/,-8.3%,25.3%,/,/,/
CNc1nc(-c2ccc3c(c2)CCN3C(=O)c2ccccc2F)c(C)s1,11.0%,15.1µM*,/,0.7%,-0.3%,9.1%
CCC(CC)C(=O)Nc1nnc(S(=O)(=O)N2c3ccccc3CC2C)s1 (stereo unspecified),0.1%,16.9µM*!,/,-4.5%,/,-2.3%
Cc1cc(NS(=O)(=O)c2ccc(NC(=O)/C=C/c3ccc(Br)cc3)cc2)no1,-1.6%,19µM*,/,5.1%,/,-5.9%
CCOc1ccc(CNC(=O)CCc2c(C)nn(-c3ccc(N4CCOCC4)nn3)c2C)cc1,/,1.9%,/,/,/,/
Clc1ccc(/C=N/Nc2ncnc3ccccc23)cc1Cl,3.98µM*,8.49µM*,?,?,3.9%,?
COC(=O)N/N=C\c1ccc(OC/C=C/c2ccccc2)cc1,-0.2%,?,/,7.8%,/,6.8%
Cc1onc(-c2ccccc2Cl)c1-c1nc(-c2ccncc2)no1,-4.3%,0.3%,-11.3%,1.9%,-0.4%,1.0%
O=C(c1cc(-c2ccccc2)nc2ccccc12)N1CCN(c2ccccc2O)CC1,23.6%,10.7µM*,/,-22.0%,/,10.8%
Cc1c(Cl)cccc1NC(=O)CCOc1ccccc1,/,-10.3%,-8.1%,/,/,/
COc1ccc(Cl)cc1NC(=O)NCc1cccnc1,0.5%,15.1µM*,/,0.0%,/,-7.3%
C=C1SC(=Nc2c(C)cc(C)cc2C)N(C(=O)c2sc3ccccc3c2Cl)C12CCCCC2,-5.3%,0.9%,/,-7.1%,/,-1.9%
SMILES,Rab9 promoter act,FLuc modulator,SMN2 splice up,ELG1 genotoxic,KinaseGlo FLuc,NPC1 promoter act
Cc1ccc(/C=C/C(=O)c2ccc(C)cc2)cc1,23.4%,1.35µM*,-1.4%,?,0.3%,10.3%
CCCCNC(=O)CNC(=O)c1nn(-c2ccc(OC)c(Cl)c2)c(=O)c2ccccc12,-1.9%,-0.3%,/,4.3%,/,-0.1%
Cc1cc2cc3c(cc2nc1SCC(=O)N1CCOCC1)OCO3,3.3%,6.6%,/,7.7%,/,-6.8%
Nc1ncnc2c1nc(Sc1ccc(Cl)cc1)n2[C@H]1OC2COP(=O)(O)O[C@@H]2C1O (stereo partly specified),2.3%[46.1 µM],/,/,/,/,4.5%[46.1 µM]
CCOC(=O)c1cnc(SCc2ccc(C(C)(C)C)cc2)nc1N,-4.2%,-19.4%,-40.2%,10.1%,-2.7%,10.5%
O=C(COC(=O)C12CC3CC(CC(O)(C3)C1)C2)NCCc1ccc(Cl)cc1,-1.0%,-6.2%,-13.8%,3.6%,0.8%,-2.8%
CCOCCc1nn2c(=O)cc(COC(=O)c3ccccc3Br)nc2s1,/,-5.7%,/,/,/,/
COc1ccc(Nc2nc3ccc(OC)cc3s2)cc1,2.24µM*,10.7µM*,12.6µM*,?,2.2%,?
Cc1ccc2c(c1)N(C(=O)N1CCC(C(=O)NCc3ccccc3F)CC1)CC(C)O2 (stereo unspecified),/,-6.4%,/,/,/,/
O=C(c1ccc(Cl)cc1)N1CCC(c2ccncc2)CC1,/,-3.8%,/,/,/,/
O=C(N/N=C/c1ccccn1)c1cccc(NC(=O)c2ccccc2Cl)c1,14.8%,16.9µM*,/,8.7%,/,2.8%
CN1CCN(c2ccccc2NC(=O)c2cc3ccccc3o2)CC1,2.2%,?,-10.6%,5.3%,0.3%,20.0%
Cn1c(-c2ccccc2)c(C#Cc2ccc(N)cc2)c2ccccc21,/,/,/,-2.4%,/,/
O=C(NNC(=S)Nc1ccc(Br)cc1)c1cccnc1,9.0%,?,/,8.0%,/,1.4%
CCC(=O)Nc1cccc(C2=NOC3(C2)C[C@@H](C(N)=O)N(C(=O)c2cc([N+](=O)[O-])cc([N+](=O)[O-])c2)C3)c1 (stereo partly specified),-5.6%,-2.3%,/,2.3%,/,-3.5%
Cc1ccnc(NC(=O)Nc2cccc(F)c2)n1,1.12µM*,7.57µM*,11.2µM*,?,-10.1%,2.24µM*
Cc1oc(-c2ccc(Cl)cc2)nc1Cn1c(=O)cc(C)c2c(C)nn(-c3cccc(F)c3)c21,/,-1.1%,/,/,/,/
Cc1ccc(C)c(NC(=S)c2ccc3ccccc3n2)c1,3.16µM*,5.36µM*,11.2µM*,?,0.0%,?
COc1cc(/C=C2\SC(=S)N(NC(=O)c3ccccc3OC)C2=O)ccc1O,-3.0%,4.26µM*,/,4.4%,/,-3.8%
O=C(Cn1c(=O)oc2ccccc21)Nc1ccc2c(c1)OCCO2,-5.1%,-10.3%,16.3%,0.0%,6.1%,-3.3%
COc1ccc(-c2nn(C)c3sc(C(=O)Nc4cc(OC)c(OC)c(OC)c4)cc23)cc1OC,/,8.49µM*,?,/,/,/
Cc1ccn2c(C(=O)CSc3ccccc3)c(C)nc2c1,15.0%,?,25.1µM*,7.3%,0.3%,15.9%
CCCn1c(C)nc2c(N3CCC(N4CCN(C)CC4)CC3)nc(C)nc21,/,/,10.4%,/,-0.2%,/
O=C(Nc1ccccc1N1CCCC1)c1cc2ccccc2o1,29.2%,7.57µM*,22.4µM*,0.5%,-18.0%,?
Cc1ccc(C(=O)C(C)CN2CCCCC2)cc1 (stereo unspecified),/,/,-0.5%,/,-0.3%,/
